# Source: PubChem BioAssay AID651610 (Broad Institute, 2012)
# Several values for one entry are separate records, joined by “and”; a condition that tells them apart may be missing. Equal values may be shown once. Among all 360,000 compounds or so, about 3,900 (1.1%) were called active. Only a selection was taken, and actives are over-represented in it overall. Values without a mark were called inactive.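 How the source made its calls: active means mean replicate inhibition score of at least 50 and every replicate individually at or above 50; inconclusive means only one of the two criteria met; inactive means mean below 50 and not all replicates reaching 50.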
# Assay: inhibitors of HIV-1 Env-driven cell-cell fusion, primary screen, HeLa-JRFL effector, CEM21 target cells, luciferase (AID 651610);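 further: 0% = plate neutral controls and 100% = maraviroc near 300 nM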
# Details: hits give high values
smiles,measurement,setting,value
O=C(Nc1ccc(F)cc1)N[C@H]1C=C[C@@H](CC(=O)N2CCOCC2)O[C@H]1CO,inhibition,at 16.7 µM unless noted,-5.7%
Cc1noc(C)c1S(=O)(=O)N(C)C[C@H]1OCCCC[C@H](C)Oc2ccc(NC(=O)c3ccccc3)cc2C(=O)N([C@@H](C)CO)C[C@H]1C,inhibition,at 16.7 µM unless noted,-37.3%
C[C@@H]1CN([C@@H](C)CO)S(=O)(=O)c2ccc(Br)cc2O[C@H]1CN(C)S(=O)(=O)c1ccccc1,inhibition,at 16.7 µM unless noted,18.6%
C[C@@H]1CN([C@@H](C)CO)S(=O)(=O)c2ccc(C#Cc3ccncc3)cc2O[C@@H]1CN(C)S(=O)(=O)c1ccccc1,inhibition,at 16.7 µM unless noted,19.4%
C[C@@H]1CN([C@H](C)CO)S(=O)(=O)c2ccc(-c3cccc(F)c3)cc2O[C@H]1CN(C)S(=O)(=O)c1ccc(F)cc1,inhibition,at 16.7 µM unless noted,30%
C[C@@H]1CN([C@H](C)CO)S(=O)(=O)c2ccc(-c3ccncc3)cc2O[C@@H]1CN(C)C(=O)Nc1ccc(C(F)(F)F)cc1,inhibition,at 16.7 µM unless noted,27.4%
C[C@H]1CN([C@@H](C)CO)S(=O)(=O)c2ccc(-c3cccc(F)c3)cc2O[C@@H]1CN(C)C,inhibition,at 12.3 µM,0.788%
same,inhibition,at 16.7 µM,-8.73% and -21.2%
Cc1ccc(-c2ccc3c(c2)O[C@H](CN(C)C(=O)Nc2ccccc2)[C@@H](C)CN([C@@H](C)CO)S3(=O)=O)cc1,inhibition,at 16.7 µM unless noted,-12.9%
Cc1ccc(-c2ccc3c(c2)O[C@H](CN(C)C(=O)Nc2ccc(C(F)(F)F)cc2)[C@@H](C)CN([C@H](C)CO)S3(=O)=O)cc1,inhibition,at 16.7 µM unless noted,57.4% (active)
C[C@H](CO)N1C[C@H](C)[C@H](CN(C)S(=O)(=O)c2ccccc2)Oc2cc(Br)ccc2S1(=O)=O,inhibition,at 16.7 µM unless noted,78% (active)
C[C@@H]1CN([C@@H](C)CO)S(=O)(=O)c2ccc(-c3cccc(F)c3)cc2O[C@@H]1CN(C)S(=O)(=O)c1ccccc1,inhibition,at 16.7 µM unless noted,92.8% (active)
CC(=O)N(C)C[C@H]1Oc2cc(C#Cc3ccccc3F)ccc2S(=O)(=O)N([C@@H](C)CO)C[C@H]1C,inhibition,at 16.7 µM unless noted,17.7%
COc1cccc(NC(=O)N(C)C[C@H]2OCc3ccccc3-c3ccccc3C(=O)N([C@H](C)CO)C[C@@H]2C)c1,inhibition,at 16.7 µM unless noted,17.7%
C[C@@H]1CN([C@H](C)CO)C(=O)Cc2cc(NC(=O)NC3CCCCC3)ccc2O[C@H]1CN(C)Cc1ccc(Cl)c(Cl)c1,inhibition,at 16.7 µM unless noted,-10.2%
CC(C)CC#Cc1ccc2c(c1)O[C@@H](CN(C)C(=O)Nc1ccccc1F)[C@@H](C)CN([C@@H](C)CO)S2(=O)=O,inhibition,at 16.7 µM unless noted,9.38%
Cn1c(CNC(=O)c2ccco2)nnc1SCC(=O)N1CCN(c2ccccc2)CC1,inhibition,at 16.7 µM unless noted,-10.4% [at 12.3 µM]
O=C(CCN1CCCCC1)N[C@@H]1C=C[C@@H](CC(=O)N2CCC(Cc3ccccc3)CC2)O[C@H]1CO,inhibition,at 16.7 µM unless noted,3.09%
COc1cccc(/C=N/Nc2ncc(C(F)(F)F)cc2Cl)c1O,inhibition,at 16.7 µM unless noted,74.7% [at 12.3 µM] (active)
COc1ccc(CCN2C(=O)C(C)=C(C)C2=O)cc1OC,inhibition,at 16.7 µM unless noted,-2.55% [at 12.3 µM]
Cc1cccc(C)c1-n1nnnc1C(CCc1ccccc1)N1CCN(C/C=C/c2ccccc2)CC1 (configuration not stated),inhibition,at 16.7 µM unless noted,-59.3% [at 12.3 µM]
O=c1[nH]c2cccnc2n(CCNc2ncc(C(F)(F)F)cc2Cl)c1=O,inhibition,at 16.7 µM unless noted,-11.9% [at 12.3 µM]
COCCNC(=O)CSc1nc2sccc2c(=O)n1-c1ccccc1,inhibition,at 16.7 µM unless noted,-8.5% [at 12.3 µM]
CSCCC(NS(=O)(=O)c1ccc2c(c1)oc(=O)n2C)C(=O)NCc1ccccc1 (configuration not stated),inhibition,at 16.7 µM unless noted,-4.2% [at 12.3 µM]
CSCCC(NS(=O)(=O)c1ccc2c(c1)oc(=O)n2C)C(=O)NC1CCCc2ccccc21 (configuration not stated),inhibition,at 16.7 µM unless noted,87% [at 12.3 µM] (active)
CCN1C[C@@H]2[C@@H]3C(=O)N(Cc4ccccc4)C(=O)[C@@H]3[C@](Cc3ccccc3)(C(=O)OC)N2C1=NC1CCCCC1,inhibition,at 16.7 µM unless noted,16.7% [at 12.3 µM]
C/C=C/c1cnc2c(c1)C(=O)N([C@@H](C)CO)C[C@H](C)[C@@H](CN(C)C(=O)C1CC1)O2,inhibition,at 16.7 µM unless noted,10.3%
COc1ccccc1-c1cnc2c(c1)C(=O)N([C@@H](C)CO)C[C@H](C)[C@@H](CN(C)C(C)=O)O2,inhibition,at 16.7 µM unless noted,0.851%
CN1CCn2cnc(C(=O)NCC(=O)OC(C)(C)C)c2C1=O,inhibition,at 16.7 µM unless noted,2.91% [at 12.3 µM]
COc1ccc(/C=C2\SC(=S)N(CCC(=O)N3CCOCC3)C2=O)cc1OC,inhibition,at 16.7 µM unless noted,6.28% [at 12.3 µM]
CC(C)(C)OC(=O)CNC(=O)c1[nH]cnc1C(=O)N[C@@H](Cc1ccccc1)C(=O)OCc1ccccc1,inhibition,at 16.7 µM unless noted,6.73% [at 12.3 µM]
O=C(CN1CCOCC1)N[C@H]1CC[C@@H](CCNS(=O)(=O)c2ccccc2F)O[C@H]1CO,inhibition,at 16.7 µM unless noted,21.8%
C[C@@H]1Cn2cnc(C(=O)Nc3ccc(CNC(=O)OC(C)(C)C)cc3)c2C(=O)N1,inhibition,at 16.7 µM unless noted,58.6% [at 12.3 µM] (active)
C[C@H]1CCCCO[C@@H](CN(C)C(=O)Nc2ccccc2)[C@@H](C)CN([C@@H](C)CO)C(=O)c2cc(NC(=O)Nc3ccc(F)cc3)ccc2O1,inhibition,at 16.7 µM unless noted,-14%
Cc1sc2nc(SCCO)n(-c3ccccc3)c(=O)c2c1C,inhibition,at 16.7 µM unless noted,14.7% [at 12.3 µM]
CCNC(=O)N(CC)C[C@H]1N[C@@](CC)(C(=O)OC)[C@H]2C(=O)N(Cc3ccccc3)C(=O)[C@@H]12,inhibition,at 16.7 µM unless noted,-2.99% [at 12.3 µM]
C[C@@H]1CCCCO[C@H](CN(C)Cc2ccc(C(F)(F)F)cc2)[C@H](C)CN([C@@H](C)CO)C(=O)c2cc(N(C)C)ccc2O1,inhibition,at 16.7 µM unless noted,6.26%
Cc1cc2nnc(SCC(=O)N3CCN(c4ccccc4)CC3)n2c(N)n1,inhibition,at 16.7 µM unless noted,-38.7% [at 12.3 µM]
CC[C@]1(C(=O)OC)[C@H]2C(=O)N(C)C(=O)[C@H]2[C@H]2CN(C)C(=NCc3ccccc3)N21,inhibition,at 16.7 µM unless noted,-17.3% [at 12.3 µM]
COc1ccc(/C=N/N(C)C2=NS(=O)(=O)c3ccccc32)cc1OC,inhibition,at 16.7 µM unless noted,1.34% [at 12.3 µM]
CC[C@]1(C(=O)OC)[C@H]2C(=O)N(Cc3ccccc3)C(=O)[C@H]2[C@H]2CN=C(SCc3ccc(C#N)cc3)N21,inhibition,at 16.7 µM unless noted,87.6% [at 12.3 µM] (active)
COC(=O)[C@]1(Cc2ccccc2)N[C@H](CN(C)S(=O)(=O)c2ccc(F)cc2)[C@@H]2C(=O)N(Cc3ccccc3)C(=O)[C@@H]21,inhibition,at 16.7 µM unless noted,31.6% [at 12.3 µM]
CN(C)C=NC(=O)c1cccn1-c1ncc(C(F)(F)F)cc1Cl,inhibition,at 16.7 µM unless noted,8.04% [at 12.3 µM]
CCCN(C)C[C@H]1OCCCC[C@@H](C)Oc2ccc(NC(=O)Nc3ccc(F)cc3)cc2C(=O)N([C@@H](C)CO)C[C@H]1C,inhibition,at 16.7 µM unless noted,-12.4%
CC(C)NC(=O)N(C)C[C@@H]1Oc2ccc(NC(=O)Cn3cnnn3)cc2CC(=O)N([C@H](C)CO)C[C@H]1C,inhibition,at 16.7 µM unless noted,13.5%
COc1ccc(CCN2C(=O)c3[nH]nc(-c4ccccc4O)c3C2c2ccc(C)cc2)cc1OC (configuration not stated),inhibition,at 16.7 µM unless noted,101% [at 12.3 µM] (active)
CCCN1C(=O)c2[nH]nc(-c3ccccc3)c2C1c1ccccc1 (configuration not stated),inhibition,at 16.7 µM unless noted,-22.9% [at 12.3 µM]
COc1ccc(C(C)(C)C)cc1NC(=O)CN(C)C1=NS(=O)(=O)c2ccccc21,inhibition,at 16.7 µM unless noted,64.3% [at 12.3 µM] (active)
C=CCOCCN(C)C1=NS(=O)(=O)c2ccccc21,inhibition,at 16.7 µM unless noted,1.56% [at 12.3 µM]
COc1cccc(/C=C2\SC(=S)N(CCCC(=O)N3CCOCC3)C2=O)c1,inhibition,at 16.7 µM unless noted,2.26% [at 12.3 µM]
COC(=O)[C@@]1(C)[C@H]2C(=O)N(Cc3ccccc3)C(=O)[C@H]2[C@H]2CN=C(SCC3CC3)N21,inhibition,at 16.7 µM unless noted,84% [at 12.3 µM] (active)
CO[C@@H]1CN(C)C(=O)c2ccc(NC(=O)c3cccc(Oc4ccccc4)c3)cc2OC[C@H](C)NC[C@@H]1C,inhibition,at 16.7 µM unless noted,12.8%
C[C@@H]1CN([C@@H](C)CO)C(=O)c2cc(NS(=O)(=O)c3cccs3)ccc2O[C@H]1CN(C)CC1CCCCC1,inhibition,at 16.7 µM unless noted,-17.2%
COc1ccc(CN(C)C[C@H]2Oc3c(NC(=O)Nc4ccccc4)cccc3C(=O)N([C@@H](C)CO)C[C@@H]2C)cc1,inhibition,at 16.7 µM unless noted,6.99%
Cc1cccc(NC(=O)c2nc[nH]c2C(=O)NCC(=O)OCc2ccccc2)c1,inhibition,at 16.7 µM unless noted,55.2% [at 12.3 µM] (active)
C[C@@H]1CN([C@@H](C)CO)C(=O)Cc2cc(NC(=O)C3CCCCC3)ccc2O[C@@H]1CN(C)CC1CCCCC1,inhibition,at 16.7 µM unless noted,-8.61%
Cc1noc(C)c1NC(=O)N(C)C[C@H]1OCCCC[C@@H](C)Oc2ccc(NS(=O)(=O)c3ccc(Cl)cc3)cc2C(=O)N([C@@H](C)CO)C[C@H]1C,inhibition,at 16.7 µM unless noted,-65.1%
CCOC(=O)N1CCN(C(c2ccnc3ccccc23)c2nnnn2-c2c(C)cccc2C)CC1 (configuration not stated),inhibition,at 16.7 µM unless noted,14.5% [at 12.3 µM]
Cn1c(Cc2cccc3ccccc23)nnc1SCC(=O)N1CCN(c2cccc(Cl)c2)CC1,inhibition,at 16.7 µM unless noted,94.5% [at 12.3 µM] (active)
C=CCOc1ccc(/C=C2\SC(=S)N(CCC(=O)O)C2=O)cc1,inhibition,at 16.7 µM unless noted,60.7% [at 12.3 µM] (active)
CCC(=O)N(C)C(c1ccccc1Cl)c1nnnn1-c1c(C)cccc1C (configuration not stated),inhibition,at 16.7 µM unless noted,68.5% [at 12.3 µM] (active)
C[C@@H]1CCCCO[C@@H](CN(C)C(=O)C2CCCCC2)[C@H](C)CN([C@H](C)CO)C(=O)c2cc(NC(=O)Cc3ccccc3)ccc2O1,inhibition,at 16.7 µM unless noted,-36.4%
CC[C@]1(C(=O)OC)[C@H]2C(=O)N(Cc3ccccc3)C(=O)[C@H]2[C@H]2CN=C(SCc3ccccc3)N21,inhibition,at 16.7 µM unless noted,93.6% [at 12.3 µM] (active)
COc1ccccc1S(=O)(=O)N[C@@H]1CC[C@@H](CCNC(=O)C2CCCCC2)O[C@@H]1CO,inhibition,at 16.7 µM unless noted,-6.59%
CC1(C)Cc2c(sc3nc(SCC(=O)NCc4ccccc4)n(-c4ccccc4)c(=O)c23)CS1,inhibition,at 16.7 µM unless noted,138% [at 12.3 µM] (active)
COc1ccc(S(=O)(=O)Nc2ccc3c(c2)C(=O)N([C@H](C)CO)C[C@@H](C)[C@@H](CN(C)CC2CCCCC2)OCCCC[C@@H](C)O3)cc1,inhibition,at 16.7 µM unless noted,-26.3%
C[C@H](NC(=O)c1nc[nH]c1C(=O)NCC(=O)OC(C)(C)C)C(=O)OCc1ccccc1,inhibition,at 16.7 µM unless noted,-4.51% [at 12.3 µM]
CCN1C[C@@H]2[C@@H]3C(=O)N(Cc4ccccc4)C(=O)[C@@H]3[C@](C)(C1=O)N2C(=O)c1ccc(C(C)(C)C)cc1,inhibition,at 16.7 µM unless noted,-9.05% [at 12.3 µM]
Cc1ccc(NC(=O)c2nc[nH]c2C(=O)N[C@@H](CCCCNC(=O)OC(C)(C)C)C(=O)OC(C)(C)C)cc1,inhibition,at 16.7 µM unless noted,32.1% [at 12.3 µM]
CNS(=O)(=O)c1cccc(C(=O)NC2CCCc3ccccc32)c1 (configuration not stated),inhibition,at 16.7 µM unless noted,15.1% [at 12.3 µM]
O=C(C[C@@H]1CC[C@@H]2[C@H](COC[C@H](O)CN2C(=O)c2cccnc2)O1)NC1Cc2ccccc2C1,inhibition,at 16.7 µM unless noted,-0.583%
CCN(C[C@H]1N[C@@](Cc2ccccc2)(C(=O)OC)[C@H]2C(=O)N(Cc3ccccc3)C(=O)[C@@H]12)C(=O)c1ccc(C)cc1,inhibition,at 16.7 µM unless noted,-47.2% [at 12.3 µM]
